Source: paper PMC7862700, “An all-to-all approach to the identification of sequence-specific readers for epigenetic DNA modifications on cytosine”

Tests used:
Experiment in all cases: DAPPL (digital affinity profiling via proximity ligation, sequencing); 10 mM Tris-HCl pH 7.5, 50 mM NaCl, 1 mM DTT, 4% glycerol, room temperature, 30 min; GST-TFs on glutathione beads, 16-mer random dsDNA library, 0.1% formaldehyde crosslink after washing; high values mean tight binding
FEV = biological target: T1, FEV (Homo sapiens, UniProt Q99581 1-238); settings: protein: recombinant; tags: N-terminal GST; dsDNA, one strand shown
T1 sequence: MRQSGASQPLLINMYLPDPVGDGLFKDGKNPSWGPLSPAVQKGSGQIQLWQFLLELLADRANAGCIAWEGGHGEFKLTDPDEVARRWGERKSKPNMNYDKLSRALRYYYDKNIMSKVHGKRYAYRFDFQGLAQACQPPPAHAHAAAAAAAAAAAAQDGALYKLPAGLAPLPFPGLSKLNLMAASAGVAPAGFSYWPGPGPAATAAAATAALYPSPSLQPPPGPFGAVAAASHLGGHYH
Procedure, shortened: (§1)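 In yeast, human transcription factors were expressed with a GST fusion, then pulled down on glutathione beads and given DNA barcodes. Pooled with a tag-only sample, they were exposed to 200 nmole of a 16-mer random double-stranded DNA library (Tris/NaCl/DTT/glycerol buffer, room temperature, 30 min), washed, crosslinked with 0.1% formaldehyde, proximity-ligated using BsaI/T4 ligase for 1 h at 37 °C, PCR-amplified and read on an Illumina NextSeq500. Each hexamer's frequency of reads for a factor, divided by the matching frequency for the tag-only sample, gives the binding signal.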

ETV5 = ETV5 (Homo sapiens, UniProt P41161 1-510); settings: protein: recombinant; tags: N-terminal GST; dsDNA, one strand shown
Chain of ETV5 (P41161 whole entry): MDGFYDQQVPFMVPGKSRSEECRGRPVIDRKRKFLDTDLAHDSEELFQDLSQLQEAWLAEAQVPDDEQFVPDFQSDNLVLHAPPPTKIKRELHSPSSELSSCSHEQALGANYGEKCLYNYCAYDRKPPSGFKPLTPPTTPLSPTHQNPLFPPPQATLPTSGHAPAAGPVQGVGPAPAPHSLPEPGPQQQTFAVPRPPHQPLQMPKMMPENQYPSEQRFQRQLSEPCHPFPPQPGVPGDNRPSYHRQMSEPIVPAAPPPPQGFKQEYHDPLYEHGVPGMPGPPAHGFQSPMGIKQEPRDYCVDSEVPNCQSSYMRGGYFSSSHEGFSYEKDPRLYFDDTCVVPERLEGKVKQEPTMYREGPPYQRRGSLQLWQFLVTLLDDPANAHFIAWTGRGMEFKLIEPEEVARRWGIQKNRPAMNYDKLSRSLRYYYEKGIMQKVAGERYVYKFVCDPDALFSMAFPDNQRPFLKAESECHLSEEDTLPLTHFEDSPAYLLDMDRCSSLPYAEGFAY
Procedure, shortened: as §1

HSF1 = HSF1 (Homo sapiens, UniProt Q00613 1-529); settings: protein: recombinant; tags: N-terminal GST; chain copies: 3; dsDNA, one strand shown
Chain of HSF1 (Q00613 whole entry): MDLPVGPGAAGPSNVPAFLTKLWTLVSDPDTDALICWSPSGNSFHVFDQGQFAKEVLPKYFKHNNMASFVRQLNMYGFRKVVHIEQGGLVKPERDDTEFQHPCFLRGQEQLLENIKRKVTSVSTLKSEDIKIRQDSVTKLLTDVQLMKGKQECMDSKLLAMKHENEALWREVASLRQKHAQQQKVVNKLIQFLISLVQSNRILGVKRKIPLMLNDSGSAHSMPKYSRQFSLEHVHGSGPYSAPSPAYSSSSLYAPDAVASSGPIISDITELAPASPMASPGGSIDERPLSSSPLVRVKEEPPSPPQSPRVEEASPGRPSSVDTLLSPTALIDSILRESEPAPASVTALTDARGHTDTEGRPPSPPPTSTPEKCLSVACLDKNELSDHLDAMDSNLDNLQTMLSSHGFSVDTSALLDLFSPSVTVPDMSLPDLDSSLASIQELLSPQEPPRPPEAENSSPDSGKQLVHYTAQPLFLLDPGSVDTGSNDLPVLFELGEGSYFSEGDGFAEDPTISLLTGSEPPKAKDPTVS
Procedure, shortened: as §1

SPIC = biological target: T2, SPIC (Homo sapiens, UniProt Q8N5J4 1-248); settings: protein: recombinant; tags: N-terminal GST; dsDNA, one strand shown
T2 sequence: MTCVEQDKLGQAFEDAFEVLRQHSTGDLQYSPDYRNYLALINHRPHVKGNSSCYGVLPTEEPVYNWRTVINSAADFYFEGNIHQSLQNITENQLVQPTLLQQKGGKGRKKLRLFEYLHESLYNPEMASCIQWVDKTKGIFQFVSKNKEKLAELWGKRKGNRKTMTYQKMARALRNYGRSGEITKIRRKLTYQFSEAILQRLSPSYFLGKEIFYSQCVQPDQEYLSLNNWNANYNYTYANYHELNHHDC
Procedure, shortened: as §1

ELF4 = ELF4 (Homo sapiens, UniProt Q99607 1-663); settings: protein: recombinant; tags: N-terminal GST; dsDNA, one strand shown
Chain of ELF4 (Q99607 whole entry): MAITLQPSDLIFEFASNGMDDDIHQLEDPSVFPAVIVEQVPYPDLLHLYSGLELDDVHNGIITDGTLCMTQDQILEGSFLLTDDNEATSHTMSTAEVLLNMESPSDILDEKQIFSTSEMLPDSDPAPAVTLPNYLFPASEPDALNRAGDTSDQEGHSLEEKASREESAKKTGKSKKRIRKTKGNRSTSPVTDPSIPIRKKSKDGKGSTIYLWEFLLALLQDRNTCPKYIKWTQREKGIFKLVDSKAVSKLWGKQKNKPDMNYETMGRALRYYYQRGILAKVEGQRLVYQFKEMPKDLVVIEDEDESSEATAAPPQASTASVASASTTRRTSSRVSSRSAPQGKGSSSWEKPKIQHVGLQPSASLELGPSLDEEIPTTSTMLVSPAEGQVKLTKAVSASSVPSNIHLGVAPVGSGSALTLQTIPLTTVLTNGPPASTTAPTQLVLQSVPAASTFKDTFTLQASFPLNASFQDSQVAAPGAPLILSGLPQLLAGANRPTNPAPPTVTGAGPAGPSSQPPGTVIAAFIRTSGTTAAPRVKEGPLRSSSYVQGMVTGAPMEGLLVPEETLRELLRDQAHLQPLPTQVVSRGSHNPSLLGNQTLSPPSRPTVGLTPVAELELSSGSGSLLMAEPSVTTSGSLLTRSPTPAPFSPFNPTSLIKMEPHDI
Procedure, shortened: as §1

ELK4 = biological target: T3, ELK4 (Homo sapiens, UniProt P28324-2 1-405); settings: protein: recombinant; tags: N-terminal GST; dsDNA, one strand shown
T3 sequence: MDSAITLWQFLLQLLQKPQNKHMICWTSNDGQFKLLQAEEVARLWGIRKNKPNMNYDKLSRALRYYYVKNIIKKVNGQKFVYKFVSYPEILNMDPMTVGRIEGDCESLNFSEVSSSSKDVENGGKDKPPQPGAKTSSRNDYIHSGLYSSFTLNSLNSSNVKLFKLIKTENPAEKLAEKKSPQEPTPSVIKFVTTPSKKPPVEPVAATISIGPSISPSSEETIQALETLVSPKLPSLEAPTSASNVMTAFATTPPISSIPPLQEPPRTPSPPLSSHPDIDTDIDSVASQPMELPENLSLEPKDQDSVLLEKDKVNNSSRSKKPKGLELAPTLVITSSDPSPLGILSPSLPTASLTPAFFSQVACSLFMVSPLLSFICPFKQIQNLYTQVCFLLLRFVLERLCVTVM
Procedure, shortened: as §1

ETV2 = biological target: T4, ETV2 (Homo sapiens, UniProt O00321 1-342); settings: protein: recombinant; tags: N-terminal GST; dsDNA, one strand shown
T4 sequence: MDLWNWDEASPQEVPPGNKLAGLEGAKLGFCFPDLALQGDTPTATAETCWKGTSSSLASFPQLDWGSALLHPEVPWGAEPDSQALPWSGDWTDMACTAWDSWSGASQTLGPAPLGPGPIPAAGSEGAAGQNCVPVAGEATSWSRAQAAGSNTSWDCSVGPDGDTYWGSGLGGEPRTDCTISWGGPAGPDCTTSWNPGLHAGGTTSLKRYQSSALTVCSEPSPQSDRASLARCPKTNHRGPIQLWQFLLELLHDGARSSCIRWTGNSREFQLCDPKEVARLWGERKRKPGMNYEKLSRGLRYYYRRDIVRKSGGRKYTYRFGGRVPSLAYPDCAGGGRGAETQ
Procedure, shortened: as §1

ELF3 = biological target: T5, ELF3 (Homo sapiens, UniProt P78545 1-371); settings: protein: recombinant; tags: N-terminal GST; dsDNA, one strand shown
T5 sequence: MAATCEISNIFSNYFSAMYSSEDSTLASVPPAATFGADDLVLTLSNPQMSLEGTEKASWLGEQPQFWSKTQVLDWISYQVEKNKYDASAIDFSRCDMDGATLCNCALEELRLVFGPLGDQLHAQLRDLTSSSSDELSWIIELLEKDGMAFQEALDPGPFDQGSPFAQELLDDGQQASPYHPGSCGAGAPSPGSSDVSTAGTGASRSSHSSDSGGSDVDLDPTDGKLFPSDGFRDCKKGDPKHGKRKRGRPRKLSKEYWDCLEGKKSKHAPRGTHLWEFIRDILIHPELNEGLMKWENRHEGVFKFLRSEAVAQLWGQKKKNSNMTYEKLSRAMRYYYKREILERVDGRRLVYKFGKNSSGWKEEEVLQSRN
Procedure, shortened: as §1

CRX = CRX (Homo sapiens, UniProt O43186 1-299); settings: protein: recombinant; tags: N-terminal GST; dsDNA, one strand shown
Chain of CRX (O43186 whole entry): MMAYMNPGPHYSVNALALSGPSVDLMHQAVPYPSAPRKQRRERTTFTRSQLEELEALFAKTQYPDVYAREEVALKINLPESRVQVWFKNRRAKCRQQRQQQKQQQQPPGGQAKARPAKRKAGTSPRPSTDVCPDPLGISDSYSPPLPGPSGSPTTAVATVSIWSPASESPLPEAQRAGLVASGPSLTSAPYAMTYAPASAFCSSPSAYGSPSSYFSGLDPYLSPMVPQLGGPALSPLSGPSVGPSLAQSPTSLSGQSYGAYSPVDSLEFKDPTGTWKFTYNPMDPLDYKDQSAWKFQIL
Procedure, shortened: as §1

ETV1 = ETV1 (Homo sapiens, UniProt P50549 1-477); settings: protein: recombinant; tags: N-terminal GST; dsDNA, one strand shown
Chain of ETV1 (P50549 whole entry): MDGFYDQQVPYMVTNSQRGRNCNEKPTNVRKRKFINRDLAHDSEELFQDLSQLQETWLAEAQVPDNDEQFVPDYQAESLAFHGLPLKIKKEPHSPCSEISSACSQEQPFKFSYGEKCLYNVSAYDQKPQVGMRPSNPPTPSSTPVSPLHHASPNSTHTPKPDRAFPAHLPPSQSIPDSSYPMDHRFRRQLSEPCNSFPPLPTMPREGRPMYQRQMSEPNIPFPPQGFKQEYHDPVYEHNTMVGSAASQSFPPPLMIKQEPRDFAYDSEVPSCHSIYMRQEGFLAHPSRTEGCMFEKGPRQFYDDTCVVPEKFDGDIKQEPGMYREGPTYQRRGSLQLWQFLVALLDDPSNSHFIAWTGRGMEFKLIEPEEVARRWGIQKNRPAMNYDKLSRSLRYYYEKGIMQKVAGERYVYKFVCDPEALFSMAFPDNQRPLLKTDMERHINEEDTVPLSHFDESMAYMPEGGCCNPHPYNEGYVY
Procedure, shortened: as §1

ERF = biological target: T6, ERF (Homo sapiens, UniProt P50548 1-548); settings: protein: recombinant; tags: N-terminal GST; dsDNA, one strand shown
T6 sequence: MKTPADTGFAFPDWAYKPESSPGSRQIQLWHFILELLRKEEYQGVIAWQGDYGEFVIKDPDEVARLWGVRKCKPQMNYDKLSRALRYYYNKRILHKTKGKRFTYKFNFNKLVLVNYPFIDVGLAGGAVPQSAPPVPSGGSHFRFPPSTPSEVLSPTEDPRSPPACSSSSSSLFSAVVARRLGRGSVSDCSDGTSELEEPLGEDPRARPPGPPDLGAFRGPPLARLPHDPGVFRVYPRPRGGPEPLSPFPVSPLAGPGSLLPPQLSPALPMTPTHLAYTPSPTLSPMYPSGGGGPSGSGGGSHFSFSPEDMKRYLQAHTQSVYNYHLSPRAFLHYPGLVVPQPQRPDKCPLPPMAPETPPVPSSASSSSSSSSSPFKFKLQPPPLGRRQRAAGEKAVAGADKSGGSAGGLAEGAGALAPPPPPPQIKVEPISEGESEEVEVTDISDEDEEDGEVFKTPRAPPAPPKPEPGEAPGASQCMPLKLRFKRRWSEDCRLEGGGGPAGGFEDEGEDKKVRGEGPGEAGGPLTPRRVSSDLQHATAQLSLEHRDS
Procedure, shortened: as §1

ETV3L = biological target: T7, ETV3L (Homo sapiens, UniProt Q6ZN32 1-361); settings: protein: recombinant; tags: N-terminal GST; dsDNA, one strand shown
T7 sequence: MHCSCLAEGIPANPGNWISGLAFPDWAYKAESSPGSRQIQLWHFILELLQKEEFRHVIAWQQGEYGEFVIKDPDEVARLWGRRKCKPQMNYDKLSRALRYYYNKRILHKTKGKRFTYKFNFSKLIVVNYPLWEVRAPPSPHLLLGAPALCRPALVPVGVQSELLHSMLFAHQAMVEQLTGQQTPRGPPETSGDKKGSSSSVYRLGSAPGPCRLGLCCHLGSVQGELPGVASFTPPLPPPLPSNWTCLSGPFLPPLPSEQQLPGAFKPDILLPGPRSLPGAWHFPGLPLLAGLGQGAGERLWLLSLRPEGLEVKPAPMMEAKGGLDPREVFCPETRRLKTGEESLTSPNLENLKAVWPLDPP
Procedure, shortened: as §1

ETS2 = biological target: T8, ETS2 (Homo sapiens, UniProt P15036 1-469); settings: protein: recombinant; tags: N-terminal GST; dsDNA, one strand shown
T8 sequence: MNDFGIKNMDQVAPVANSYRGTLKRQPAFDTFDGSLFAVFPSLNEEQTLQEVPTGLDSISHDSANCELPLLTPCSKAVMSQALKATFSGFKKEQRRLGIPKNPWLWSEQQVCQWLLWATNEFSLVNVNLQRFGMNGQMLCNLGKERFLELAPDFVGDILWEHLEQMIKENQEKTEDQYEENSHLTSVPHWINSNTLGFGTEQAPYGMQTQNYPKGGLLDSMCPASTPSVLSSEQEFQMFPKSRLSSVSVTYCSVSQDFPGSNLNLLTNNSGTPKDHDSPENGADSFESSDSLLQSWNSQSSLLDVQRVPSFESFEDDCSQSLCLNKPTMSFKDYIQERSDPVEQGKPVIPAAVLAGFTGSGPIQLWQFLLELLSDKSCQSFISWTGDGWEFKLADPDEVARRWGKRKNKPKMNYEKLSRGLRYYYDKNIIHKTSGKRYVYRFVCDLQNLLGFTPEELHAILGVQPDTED
Procedure, shortened: as §1

SPDEF = biological target: T9, SPDEF (Homo sapiens, UniProt O95238 1-335); settings: protein: recombinant; tags: N-terminal GST; dsDNA, one strand shown
T9 sequence: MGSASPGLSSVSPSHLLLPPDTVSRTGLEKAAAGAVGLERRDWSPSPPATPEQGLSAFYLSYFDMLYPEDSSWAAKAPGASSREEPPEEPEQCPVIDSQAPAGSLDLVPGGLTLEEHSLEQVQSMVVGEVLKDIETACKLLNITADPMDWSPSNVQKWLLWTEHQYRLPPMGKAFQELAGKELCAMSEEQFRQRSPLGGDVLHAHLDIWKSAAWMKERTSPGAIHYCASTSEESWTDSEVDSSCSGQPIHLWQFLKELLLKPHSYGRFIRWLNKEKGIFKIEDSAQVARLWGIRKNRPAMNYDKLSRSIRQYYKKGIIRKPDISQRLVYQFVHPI
Procedure, shortened: as §1

ETV7 = biological target: T10, ETV7 (Homo sapiens, UniProt Q9Y603 1-341); settings: protein: recombinant; tags: N-terminal GST; dsDNA, one strand shown
T10 sequence: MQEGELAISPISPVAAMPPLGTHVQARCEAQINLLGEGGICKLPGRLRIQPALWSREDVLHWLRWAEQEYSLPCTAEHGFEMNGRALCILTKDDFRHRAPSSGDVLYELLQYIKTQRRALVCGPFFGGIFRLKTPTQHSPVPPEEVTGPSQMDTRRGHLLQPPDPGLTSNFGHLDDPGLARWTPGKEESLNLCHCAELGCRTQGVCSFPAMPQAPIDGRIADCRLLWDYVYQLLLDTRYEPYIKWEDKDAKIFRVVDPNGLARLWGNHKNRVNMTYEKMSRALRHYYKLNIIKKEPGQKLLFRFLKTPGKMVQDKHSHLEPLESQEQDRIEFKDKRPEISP
Procedure, shortened: as §1

ELF5 = biological target: T11, ELF5 (Homo sapiens, UniProt Q9UKW6-2 1-255); settings: protein: recombinant; tags: N-terminal GST; dsDNA, one strand shown
T11 sequence: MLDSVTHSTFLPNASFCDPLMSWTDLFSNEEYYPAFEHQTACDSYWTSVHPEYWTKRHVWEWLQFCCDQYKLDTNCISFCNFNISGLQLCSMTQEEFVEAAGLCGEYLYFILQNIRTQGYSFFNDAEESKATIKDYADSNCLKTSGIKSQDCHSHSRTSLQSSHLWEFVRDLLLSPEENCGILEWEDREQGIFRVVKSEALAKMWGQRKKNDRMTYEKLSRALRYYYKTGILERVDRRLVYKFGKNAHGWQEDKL
Procedure, shortened: as §1

ETV3 = biological target: T12, ETV3 (Homo sapiens, UniProt P41162-2 1-143); settings: protein: recombinant; tags: N-terminal GST; dsDNA, one strand shown
T12 sequence: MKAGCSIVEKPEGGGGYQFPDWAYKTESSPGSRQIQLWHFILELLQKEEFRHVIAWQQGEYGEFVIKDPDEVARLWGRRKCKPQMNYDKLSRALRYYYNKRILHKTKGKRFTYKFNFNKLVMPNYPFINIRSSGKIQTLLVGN
Procedure, shortened: as §1

ETV6 = ETV6 (Homo sapiens, UniProt P41212 1-452); settings: protein: recombinant; tags: N-terminal GST; dsDNA, one strand shown
Chain of ETV6 (P41212 whole entry): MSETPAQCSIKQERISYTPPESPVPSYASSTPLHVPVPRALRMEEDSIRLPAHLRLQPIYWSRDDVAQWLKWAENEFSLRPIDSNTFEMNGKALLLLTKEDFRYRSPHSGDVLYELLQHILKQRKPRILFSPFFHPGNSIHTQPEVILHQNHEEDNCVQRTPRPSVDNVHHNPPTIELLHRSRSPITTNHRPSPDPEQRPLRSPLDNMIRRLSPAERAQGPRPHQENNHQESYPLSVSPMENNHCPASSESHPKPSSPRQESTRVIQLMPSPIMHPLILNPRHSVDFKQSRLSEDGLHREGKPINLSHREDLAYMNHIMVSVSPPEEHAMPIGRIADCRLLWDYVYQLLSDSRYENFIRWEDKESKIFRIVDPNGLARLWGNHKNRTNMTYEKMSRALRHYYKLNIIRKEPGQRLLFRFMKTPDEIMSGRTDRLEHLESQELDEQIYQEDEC
Procedure, shortened: as §1

ATATGG was tested, and the binding signal (FEV) was 1.25 fold enrichment (6-mer frequency, TF over GST control), the binding signal (ETV5) was 1.3 fold enrichment (6-mer frequency, TF over GST control) and the binding signal (HSF1) was 1.17 fold enrichment (6-mer frequency, TF over GST control). For the same sequence, the binding signal (SPIC) was 1.41 fold enrichment (6-mer frequency, TF over GST control), the binding signal (ELF4) was 1.35 fold enrichment (6-mer frequency, TF over GST control) and the binding signal (ELK4) was 1.36 fold enrichment (6-mer frequency, TF over GST control). For the same sequence, the binding signal (ETV2) was 1.13 fold enrichment (6-mer frequency, TF over GST control), the binding signal (ELF3) was 1.36 fold enrichment (6-mer frequency, TF over GST control) and the binding signal (CRX) was 1.19 fold enrichment (6-mer frequency, TF over GST control). For the same sequence, the binding signal (ETV1) was 1.17 fold enrichment (6-mer frequency, TF over GST control), the binding signal (ERF) was 1.16 fold enrichment (6-mer frequency, TF over GST control) and the binding signal (ETV3L) was 1.3 fold enrichment (6-mer frequency, TF over GST control). The binding signal (ETS2) was 1.32 fold enrichment (6-mer frequency, TF over GST control), the binding signal (SPDEF) was 1.3 fold enrichment (6-mer frequency, TF over GST control) and the binding signal (ETV7) was 1.34 fold enrichment (6-mer frequency, TF over GST control). For the same sequence, the binding signal (ELF5) was 1.27 fold enrichment (6-mer frequency, TF over GST control), the binding signal (ETV3) was 1.35 fold enrichment (6-mer frequency, TF over GST control) and the binding signal (ETV6) was 1.34 fold enrichment (6-mer frequency, TF over GST control).
